Laboratory results: PubChem BioAssay
Unmarked numbers belong to inactive results.

Assay: cell viability in Huh7 cells, primary screen, cytotoxicity control for HCV replication inhibitor project, CellTiter-Glo luminescence, basal, 48 h (AID 1143);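 also: Huh7 hepatoma cells carrying a hepatitis C replication reporter with no stimulus; test concentration not given here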
Settings: Huh7 HCV replicon, higher = more signal, called active from +8 up or from −8 down

**Q.** Which z-score does the source give for `COC(=O)[C@@]1(Cc2ccccc2)[C@H]2c3cc(C(=O)N4CCCC4)n(C)c3C[C@H]2CN1C(=O)c1ccccc1` here?
**A.** The z-score was -1.6.

**Q.** Which z-score does the source give for `CC(C)Cc1ccc(CN2CC[C@@H](NS(=O)(=O)c3ccccc3)C2)cc1` here?
**A.** Its z-score is -5.08.

**Q.** Which z-score does the source give for `CC(=O)Nc1cc(Br)ccc1C(=O)O` here?
**A.** The z-score was 0.0092.

**Q.** Which z-score does the source give for `COC(=O)[C@@]1(Cc2ccccc2N=[N+]=[N-])COC(c2ccc(OCCCO)cc2)=N1` here?
**A.** The z-score was -2.44.

**Q.** With `NC(=O)NCC#Cc1ccc2c(c1)[C@]1(C(=O)N2)[C@H](C(=O)NC[C@H](O)c2ccccc2)[C@H]2C(=O)O[C@H](c3ccccc3)[C@H](c3ccccc3)N2[C@@H]1c1ccc(O)cc1` as the compound, how does the z-score read?
**A.** The z-score was 0.525.

**Q.** For `CCOC(=O)C[C@H]1[C@H](OC(=O)c2ccc(-c3ccccc3)cc2)[C@@H](NC(=O)Cc2ccc(OC)cc2)c2cc(OCCCO)ccc2N1C(=O)c1ccc2ccccc2n1`, which z-score is on record?
**A.** The z-score was 0.429.

**Q.** With `COc1cccc(C(=O)O[C@H]2CC[C@]3(C)C4=C(CCC3C2(C)C)[C@]2(C)CC[C@H]([C@H](C)CCCC(C)C)[C@@]2(C)CC4)c1` (stereo not given in full) as the compound, how does the z-score read?
**A.** The z-score was -1.

**Q.** Which z-score does the source give for `O=C/C=C/c1ccc2c(c1)OCO2` here?
**A.** The z-score was -1.95.

**Q.** With `O=C1C=CC(=O)[C@@H]2CC(COc3ccccc3)=C3[C@@H](CCc4ccccc4)OB(O)C[C@@H]3[C@H]12` as the compound, how does the z-score read?
**A.** Its z-score is -2.77.

**Q.** For `O=C1O[C@@H](c2ccccc2)[C@@H](c2ccccc2)N2[C@@H](c3ccc(O)cc3)[C@]3(C(=O)Nc4ccc(C#CC5(O)CCCCCC5)cc43)[C@@H](C(=O)N3CCCCCCC3)[C@H]12`, which z-score is on record?
**A.** The z-score was -2.41.
